Active and inactive are the calls of the source.
Legend:
Albumin (Bos taurus) = Albumin (Bos taurus) (UniProt P02769); assay: compounds binding labelled BSA control protein – biochemical, small-molecule microarray, Alexa647 label, 635/667 nm fluorescence, artefact control for SMM control protein annotation, profiling panel (AID 1118); details: BSA-A647 binding, fluorescence 635 nm, higher = more signal;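 note: score merges 667 nm emission intensity and signal-to-noise per printed compound spot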
[1] = probe aXIP binding to arrayed compounds – biochemical, NeuroSMM set, 635/667 nm fluorescence, primary screen (AID 1119); details: small-molecule microarray, higher = more signal, called active from +8 up or from −8 down;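 note: probe is the protein aXip251-270 applied at 1 µg/mL to compound-printed slides; binding of probe to printed compounds measured as 667 nm fluorescence plus signal to noise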
[2] = probe aNOTCH3 binding on compound microarray – biochemical, small-molecule microarray, 635/667 nm fluorescence, primary screen (AID 1120); details: higher = more signal;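 note: probe is a biotin-tagged antibody raised against NOTCH3 rather than NOTCH3 protein; score merges spot fluorescence near 667 nm with spot signal to noise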
[3] = probe aNOTCH2 binding on compound microarray – biochemical, small-molecule microarray, 635/667 nm fluorescence, primary screen (AID 1121); details: higher = more signal;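 note: score merges feature fluorescence read at 667 nm with its signal to noise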
[4] = target: Carbonic anhydrase 2 (Homo sapiens) (UniProt P00918); assay: compounds binding carbonic anhydrase 2 – biochemical, small-molecule microarray, Alexa647-labelled CAII, profiling panel (AID 1122); details: CAII-A647 binding fluorescence, higher = more signal
[5] = COS7 lysate on small-molecule microarray, probe aHis, 635 nm (AID 1123); details: COS7 cell lysate, fluorescence, higher = more signal;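 note: z-score combines 667nm fluorescence intensity with signal-to-noise per printed compound spot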
[6] = probe aLAP1 signal on lysate-treated microarray – cell lysate, small-molecule microarray, COS7 lysate, primary screen (AID 1124); details: probe aLAP1, fluorescence, higher = more signal;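 note: lysate comes from COS7 cells expressing LAP1 and is applied at 0.3 µg/mL; score merges spot fluorescence near 667 nm with signal-to-noise over triplicate slides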
Sam68 (KHDRBS1) = assay: compounds binding KHDRBS1 protein – biochemical, small-molecule microarray, 635 nm fluorescence, primary screen (AID 1125); details: higher = more signal;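 note: score merges 667 nm channel intensity with signal to noise over triplicate slides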
[7] = tested on: Chordin-like protein 2 (CHRDL2); assay: compounds binding chordin-like 2 – biochemical, small-molecule microarray, 635 nm fluorescence, primary screen (AID 1126); details: fluorescence 635 nm, higher = more signal;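 note: printed compound slides probed with Chrdl2 protein at 4 µg/mL for 1 h at 4 C; score merges 667 nm emission intensity with signal to noise over three replicate slides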
[8] = target: Concanavalin-A (Canavalia ensiformis) (UniProt P02866); assay: compounds binding concanavalin A lectin – biochemical, small-molecule microarray, Alexa647 label, 635 nm, artefact control for SMM control protein annotation, primary screen (AID 1127); details: ConA-A647 binding fluorescence, higher = more signal;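 note: z combines 667 nm emission intensity with signal-to-noise across three replicate slides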
Concanavalin-A (Canavalia ensiformis), sequence (P02866 whole entry, looked up): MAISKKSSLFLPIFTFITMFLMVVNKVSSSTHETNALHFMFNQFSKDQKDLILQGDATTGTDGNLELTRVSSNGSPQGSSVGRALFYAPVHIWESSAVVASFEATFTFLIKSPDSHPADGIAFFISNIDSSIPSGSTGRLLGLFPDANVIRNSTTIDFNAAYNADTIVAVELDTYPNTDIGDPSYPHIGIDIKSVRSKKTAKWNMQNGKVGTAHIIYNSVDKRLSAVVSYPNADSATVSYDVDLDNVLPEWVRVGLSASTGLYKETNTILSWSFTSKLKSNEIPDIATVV

[9] = compounds binding Alexa647 anti-His antibody – biochemical, small-molecule microarray, 635 nm fluorescence, artefact control for SMM control protein annotation, primary screen (AID 1128); details: higher = more signal;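 note: score merges feature fluorescence with signal-to-noise for each printed compound spot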
[10] = tested on: Human papillomavirus type 1a E7 protein (residues 1-88); assay: HPV1a E7 small-molecule binders, primary screen, biochemical, small-molecule microarray, residues 1-88, 635 nm (AID 1129); details: small-molecule microarray binding, fluorescence 635 nm; higher = more signal
[11] = target: Focal adhesion kinase 1 (Homo sapiens) (UniProt Q05397); assay: PTK2 protein binding on printed compound slides – biochemical, small-molecule microarray, 635/667 nm fluorescence, BSA, DTT, primary screen (AID 1130); details: 635 nm fluorescence, higher = more signal;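 note: composite of spot emission at 667 nm and signal to noise over triplicate slides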
Focal adhesion kinase 1 (Homo sapiens), sequence (Q05397 whole entry, looked up): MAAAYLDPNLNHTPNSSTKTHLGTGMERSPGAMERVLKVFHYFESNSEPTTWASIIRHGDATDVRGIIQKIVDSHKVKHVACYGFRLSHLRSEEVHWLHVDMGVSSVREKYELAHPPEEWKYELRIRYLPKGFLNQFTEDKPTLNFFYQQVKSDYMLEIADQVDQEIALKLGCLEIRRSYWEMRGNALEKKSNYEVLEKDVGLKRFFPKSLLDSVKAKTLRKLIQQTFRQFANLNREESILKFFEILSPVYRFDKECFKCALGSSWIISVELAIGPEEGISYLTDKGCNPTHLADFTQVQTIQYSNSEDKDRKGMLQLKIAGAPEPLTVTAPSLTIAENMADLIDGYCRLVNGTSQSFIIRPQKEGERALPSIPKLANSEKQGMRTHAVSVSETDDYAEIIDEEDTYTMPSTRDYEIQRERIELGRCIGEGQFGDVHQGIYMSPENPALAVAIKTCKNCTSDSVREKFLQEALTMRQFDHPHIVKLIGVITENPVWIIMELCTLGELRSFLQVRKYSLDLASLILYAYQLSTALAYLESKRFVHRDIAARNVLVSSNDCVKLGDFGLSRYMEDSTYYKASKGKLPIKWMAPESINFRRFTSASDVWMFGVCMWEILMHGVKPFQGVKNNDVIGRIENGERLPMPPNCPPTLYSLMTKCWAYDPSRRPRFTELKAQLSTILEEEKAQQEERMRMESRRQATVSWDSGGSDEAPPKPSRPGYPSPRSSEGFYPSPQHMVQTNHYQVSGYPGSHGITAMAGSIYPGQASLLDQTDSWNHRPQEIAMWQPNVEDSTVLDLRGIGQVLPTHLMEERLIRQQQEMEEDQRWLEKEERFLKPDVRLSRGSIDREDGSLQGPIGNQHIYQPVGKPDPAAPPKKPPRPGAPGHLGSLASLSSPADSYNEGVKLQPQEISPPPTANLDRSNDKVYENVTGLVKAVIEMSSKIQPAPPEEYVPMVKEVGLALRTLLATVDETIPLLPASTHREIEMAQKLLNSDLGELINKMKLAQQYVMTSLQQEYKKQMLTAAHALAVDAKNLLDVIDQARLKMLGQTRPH

[12] = tested on: Fibrinogen (Alexa647-labelled); assay: Alexa647-fibrinogen binding to printed small molecules – biochemical, small-molecule microarray, 635/667 nm fluorescence, artefact control for SMM control-protein annotation, profiling panel (AID 1131); details: fibrinogen-A647 binding fluorescence, higher = more signal;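 note: z-score merges 667 nm fluorescence with per-spot signal-to-noise over triplicate slides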
[13] = target: Follistatin (Homo sapiens) (UniProt P19883); assay: FST protein binding to printed compounds – biochemical, small-molecule microarray, 635/667 nm fluorescence, primary screen (AID 1132); details: 635 nm fluorescence, higher = more signal
Follistatin (Homo sapiens), sequence (P19883 whole entry, looked up): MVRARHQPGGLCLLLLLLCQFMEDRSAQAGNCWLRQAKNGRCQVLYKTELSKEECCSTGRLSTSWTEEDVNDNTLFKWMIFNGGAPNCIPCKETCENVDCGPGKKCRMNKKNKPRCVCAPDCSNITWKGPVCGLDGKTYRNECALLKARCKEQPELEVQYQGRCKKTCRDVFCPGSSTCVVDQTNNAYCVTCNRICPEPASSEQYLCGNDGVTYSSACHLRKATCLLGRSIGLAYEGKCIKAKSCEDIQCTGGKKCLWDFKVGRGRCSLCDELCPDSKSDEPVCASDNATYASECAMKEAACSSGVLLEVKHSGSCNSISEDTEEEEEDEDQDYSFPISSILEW

[14] = target: Fibroblast growth factor 2 (Homo sapiens) (UniProt P09038); assay: basic fibroblast growth factor binding to printed compounds – biochemical, small-molecule microarray, 635/667 nm fluorescence, primary screen (AID 1133); details: FGF2, fluorescence 635/667, higher = more signal
Fibroblast growth factor 2 (Homo sapiens), sequence (P09038 whole entry, looked up): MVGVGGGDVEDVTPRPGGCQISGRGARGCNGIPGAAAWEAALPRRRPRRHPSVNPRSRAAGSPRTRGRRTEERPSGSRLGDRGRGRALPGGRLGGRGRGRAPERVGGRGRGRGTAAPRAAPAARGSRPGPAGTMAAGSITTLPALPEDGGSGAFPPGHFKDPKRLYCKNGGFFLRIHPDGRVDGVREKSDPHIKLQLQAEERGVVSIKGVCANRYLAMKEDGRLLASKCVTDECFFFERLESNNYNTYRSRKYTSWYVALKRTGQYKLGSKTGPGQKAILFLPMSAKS

[15] = JC-1 mitochondrial potential readout, lung cancer cells – cell-based, A549, JC-1 fluorescence, basal, 24 h, 100 nL, profiling panel (AID 1138); details: higher = more signal;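 note: A549 lung adenocarcinoma cells under basal conditions with no added stimulus; test concentration not given here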
Lefty1 = Lefty1 protein binding to printed compounds – biochemical, small-molecule microarray, 635/667 nm fluorescence, primary screen (AID 1139); details: fluorescence 635/667, higher = more signal
[16] = tested on: wheat germ agglutinin (Triticum aestivum), Alexa647-labelled; assay: Alexa647-WGA lectin binding to printed small molecules – biochemical, small-molecule microarray, 635/667 nm fluorescence, artefact control for SMM control-protein annotation, profiling panel (AID 1140); details: WGA-A647 binding, 635 nm fluorescence, higher = more signal;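 note: score merges 667 nm feature emission with signal to noise over triplicate slides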
[17] = target: Luciferin 4-monooxygenase (Photinus pyralis) (UniProt P08659); assay: inhibition of purified Photinus pyralis luciferase – biochemical, luminescence, purified enzyme, 2006 set, primary screen (AID 1141); details: purified firefly luciferase, SteadyGlo luminescence, 30 min; higher = more signal, called active from +8 up or from −8 down;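 note: cell-free assay with purified firefly luciferase at 100 ng per well in PBS; test concentration not given here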
Luciferin 4-monooxygenase (Photinus pyralis), sequence (P08659 whole entry, looked up): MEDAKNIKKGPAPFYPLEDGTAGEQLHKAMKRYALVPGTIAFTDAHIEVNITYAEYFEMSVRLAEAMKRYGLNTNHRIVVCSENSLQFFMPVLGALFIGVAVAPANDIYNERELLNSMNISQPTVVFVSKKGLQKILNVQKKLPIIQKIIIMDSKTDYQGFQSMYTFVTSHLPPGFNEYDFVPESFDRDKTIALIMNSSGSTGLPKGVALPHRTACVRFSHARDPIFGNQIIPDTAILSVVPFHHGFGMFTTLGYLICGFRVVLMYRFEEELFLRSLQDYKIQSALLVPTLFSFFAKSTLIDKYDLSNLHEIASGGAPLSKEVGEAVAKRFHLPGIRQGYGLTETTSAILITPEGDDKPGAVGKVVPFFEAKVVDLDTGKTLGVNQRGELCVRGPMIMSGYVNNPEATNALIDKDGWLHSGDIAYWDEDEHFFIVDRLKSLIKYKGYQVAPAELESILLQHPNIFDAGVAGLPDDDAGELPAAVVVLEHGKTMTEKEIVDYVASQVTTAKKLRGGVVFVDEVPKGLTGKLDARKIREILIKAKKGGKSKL

Albumin (Bos taurus), sequence (P02769 whole entry, looked up): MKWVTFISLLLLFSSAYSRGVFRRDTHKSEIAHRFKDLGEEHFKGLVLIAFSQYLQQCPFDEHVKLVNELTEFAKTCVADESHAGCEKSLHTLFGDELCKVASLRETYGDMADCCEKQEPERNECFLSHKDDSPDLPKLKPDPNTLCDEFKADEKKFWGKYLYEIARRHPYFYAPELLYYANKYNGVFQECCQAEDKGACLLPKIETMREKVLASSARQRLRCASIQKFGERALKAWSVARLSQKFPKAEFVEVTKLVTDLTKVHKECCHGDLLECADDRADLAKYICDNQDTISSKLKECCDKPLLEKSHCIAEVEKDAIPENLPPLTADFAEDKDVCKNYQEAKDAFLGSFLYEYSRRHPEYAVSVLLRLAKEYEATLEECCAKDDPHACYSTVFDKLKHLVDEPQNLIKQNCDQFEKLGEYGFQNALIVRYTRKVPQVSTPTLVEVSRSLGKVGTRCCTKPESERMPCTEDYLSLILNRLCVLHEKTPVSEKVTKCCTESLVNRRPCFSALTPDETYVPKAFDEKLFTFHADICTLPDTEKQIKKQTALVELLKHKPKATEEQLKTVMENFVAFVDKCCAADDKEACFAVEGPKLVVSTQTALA

Structure (SMILES)	composite z-score (Albumin (Bos taurus))	composite Z-score [1]	composite z-score [2]	composite z-score [3]	composite z-score [4]	composite z-score [5]	composite z-score [6]	composite z-score (Sam68 (KHDRBS1))	composite z-score [7]	composite z-score [8]	composite z-score [9]	composite z-score [10]	composite z-score [11]	composite z-score [12]	composite z-score [13]	composite z-score [14]	z-score [15]	composite z-score (Lefty1)	composite z-score [16]	z-score [17]
C=C(COC)C(=O)CC[C@H](OC(=O)c1cccnc1)c1ccc(OCCO)cc1	-0.286	0.509 (inactive)	0.201	-0.128	0.665	0.709	1.53	1.14	0.563	0.293	-0.108	0.355	-0.172	0.637	1.07	0.893	-0.747	1.63	0.73	-2.23 (inactive)
O=C(NCCN1CCOCC1)[C@@H]1c2ccccc2C(=O)N(Cc2ccccc2C(F)(F)F)[C@H]1c1ccc(CO)cc1	0.0089	-0.141 (inactive)	-0.425	-0.108	0.341	-0.0272	2.49	1.29	-0.93	0.0882	-1.48	0.0783	-0.331	-0.676	-0.2	-0.0425	2.63	-1.24	0.708	-0.676 (inactive)
CC(C)(C)OC(=O)CC[C@@]1(C(=O)NCCN2CCOCC2)N=C(c2ccc(OCCCO)cc2)O[C@@H]1c1ccccc1CN=[N+]=[N-]	0.812	2.03 (inactive)	0.0488	-0.112	0.245	1.17	0.59	0.696	-0.743	1.08	0.384	0.372	0.499	1.01	-0.0674	-0.495	-0.293	-0.0313	0.608	-4.33 (inactive)
COCCOC(=O)N1C(=O)[C@@]2(c3cc(C#CCC(C(=O)OC)C(=O)OC)ccc31)[C@H](c1ccc(O)cc1)N1[C@H](c3ccccc3)[C@H](c3ccccc3)OC(=O)[C@H]1[C@@H]2C(=O)Nc1nc2ccccc2s1	0.703	0.179 (inactive)	0.146	-0.126	0.342	1.17	0.447	1.3	0.627	1.15	1.15	1.21	2.02	0.954	1.42	1.54	-2.1	1.44	0.968	-0.344 (inactive)
COc1ccc([Si](C)(C)[C@@H]2[C@@H](CC(=O)N3Cc4ccccc4C[C@H]3CO)O[C@]3(C(=O)N(Cc4ccc(N5CCOC5=O)cc4)c4ccccc43)[C@H]2C)cc1	-0.289	1.54 (inactive)	0.0803	-0.128	0.624	1.12	0.313	1.27	1.26	1.16	1.74	0.986	0.239	0.55	1.32	1.49	0.138	1.53	0.914	-0.912 (inactive)
CC=CC(O)C1C=CC2C(=O)NC(=O)C2N1Nc1ccc(Cl)cc1Cl (stereo not given)	0.7	1.23 (inactive)	0.033	-0.0698	0.59	1.72	0.465	-0.227	0.853	-0.953	1.78	-0.352	-0.288	-0.419	1.04	-0.0658	0.099	0.15	0.898	-0.158 (inactive)
CCN(CC)c1ccc(N2CC=CC34O[C@@H]5C=CCCOC(=O)C5[C@H]3C(=O)N(C(C)CO)[C@@H]4C2=O)cc1 (stereo not given in full)	0.653	0.195 (inactive)	0.102	-0.159	0.835	-0.806	0.385	-0.304	-0.0271	-0.361	1.72	0.649	0.339	-0.943	0.461	-0.199	0.337	0.399	0.329	-0.421 (inactive)
COc1ccc(C#Cc2ccc3c(c2)[C@]2(C(=O)N3)[C@H](C(=O)O)[C@H]3C(=O)O[C@H](c4ccccc4)[C@H](c4ccccc4)N3[C@@H]2c2ccccc2OCCO)cc1	0.594	0.493 (inactive)	-0.301	-0.0069	0.509	1.08	0.387	1.31	0.117	1.14	3.16	1.17	0.352	0.955	1.19	1.25	-2.71	1.04	1.02	-5.71 (inactive)
C=C(CCCC)/C(=C/C[C@H](OC(C)=O)c1cccc(OCCO)c1)c1cnc2ccccc2c1	-0.0372	-0.325 (inactive)	-0.135	-0.149	0.84	-0.66	-0.207	0.0549	0.466	0.116	-0.966	-0.263	-0.494	-0.785	0.389	-0.183	2.35	0.177	0.324	-1.29 (inactive)
O=C(N1CCOCC1)[C@@]1(Cc2ccccc2)COC(c2ccc(OCCCO)cc2)=N1	1	-0.0252 (inactive)	0.14	0.245	0.769	2.7	0.872	1.19	-0.354	0.578	2.69	1.23	0.674	0.767	-0.119	-0.445	-1.04	-1.1	0.603	-0.276 (inactive)

Source: PubChem BioAssay
